Test results reported in PubChem BioAssay (NCI).
About 83,000 compounds went through this panel and 20% of them were active in at least one assay; those are over-represented in the sample as a whole.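 Each cell line was grown in a 96-well plate and treated with one concentration of compound for 48 hours. Values below 10 were considered active.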 Activity calls are given as the source filed them.

test system: SR leukemia; assay: NCI-60 one-dose screen, 48 h (100 = growth as untreated, 0 = no growth, -100 = all killed); conditions: 10 µM unless noted

Row | Compound | growth
1 | Cc1ccc2c(c1)c(Sc1ccc(C(=O)NO)cc1)c1n2CN(C)CC1 | 5.05% (active)
2 | O=C1NC(=S)S/C1=C\c1cccc([N+](=O)[O-])c1 | 70.1% (inactive)
3 | CCCN(CCC)c1ccc(/C=C/c2ccc3cc(OCC)ccc3n2)cc1 | -8.74% (active)
4 | Clc1ccc(C2=NN(c3ccccc3)[C@H](c3cn(-c4ccccc4)nc3-c3ccccc3)C2)cc1 | 118% (inactive)
5 | COc1cc(C(=O)/C=C/c2c(-c3cccs3)nc3sccn23)cc(OC)c1OC | 10.3% (inactive)
6 | CCOC(=O)C1=C(C)N2C(=NC3=C(CCCC/C3=C\c3cc(OC)c(OC)c(OC)c3)C2c2cc(OC)c(OC)c(OC)c2)S1 (stereo unspecified) | 47.4% (inactive)
7 | CN1CCN(c2nc(-c3ccncc3)nc3sc4c(c23)CCCCCC4)CC1 | 32.5% (inactive)
8 | COc1ccc(-n2ncc3c4nc(OC)c(S(=O)(=O)c5ccccc5)cc4ccc32)cc1 | 85.9% (inactive)
9 | COc1ccc(C2CC(c3cc(OC)c(OC)c(OC)c3)=NN2c2ccc(S(N)(=O)=O)cc2)cc1 (stereo unspecified) | 33.2% (inactive)
10 | Cc1nn(CC(=O)O)c2c1C(=O)CC(C)(C)C2 | 89.1% (inactive)
11 | O=C1C(Br)=C(c2ccccc2)C(=O)C(Br)=C1c1ccccc1 | 71.1% (inactive)
12 | Cc1ccc(C)c2c1sc1nc3nc4sc5ccccc5n4c(=N)c3c(=O)n12 | 78.5% (inactive)
13 | Nc1cc(Br)c(-c2nnc(CCC(=O)c3nc4ccccc4[nH]3)o2)c(Br)c1 | 18.5% (inactive)
14 | COc1ccc(Nc2nc(NCCNc3ccnc4cc(Cl)ccc34)nc(N3CCOCC3)n2)cc1 | 7.72% (active)
15 | Cc1nc2cc(Nc3nc(N4CCOCC4)nc(N4CCN(C)CC4)n3)ccc2n1Cc1ccccc1 | 93% (inactive)
16 | COc1ccc(-c2nc3sc(C)cn3c2/C=C/C(=O)c2cc(OC)c(OC)c(OC)c2)cc1 | 48.5% (inactive)
17 | O=[N+]([O-])c1ccc(O)c2ncccc12 | 21.5% (inactive)
18 | CC1(C)N=C(N)N=C(N)N1c1cccc(/C=C/C=C/c2cccc([N+](=O)[O-])c2)c1 | 37% (inactive)
19 | O=c1nc(NO)[nH]c(=O)n1Cc1ccccc1 | 107% (inactive)

Row | Compound | growth
20 | C[C@@H](Oc1cc(-c2cnn(C3CC4(CCNCC4)C3)c2)cnc1N)c1c(F)ccc(Cl)c1Cl | -29.2% (active)
21 | N#C[S-].[Au+].c1ccc(CN2[CH-]N(Cc3ccccc3)C(c3ccccc3)=C2c2ccccc2)cc1 | -8.44% (active)
22 | C=CC(=O)N1CC2(CC(n3nc(-c4ccc(Oc5ccccc5)cc4)c4c(N)ncnc43)C2)C1 | 31.5% (inactive)
23 | CC(=O)OCC1OC([S-])C(OC(C)=O)C(OC(C)=O)C1OC(C)=O.[Au+].c1ccc(CN2[CH-]N(Cc3ccccc3)C(c3ccccc3)=C2c2ccccc2)cc1 | -8.38% [4.75 µM] (active)
24 | COc1ccc(OC)c(C2C(C#N)=C(N)Oc3cc(O)ccc32)c1 (stereo unspecified) | 80% (inactive)
25 | CC(C)(C)[Si](C)(C)OC1[C@@H](O[Si](C)(C)C(C)(C)C)[C@@H](CNC(=O)NC(=O)C(F)(F)F)O[C@H]1n1cnc2c(NC(=O)Nc3ccccc3)ncnc21 (stereo partly specified) | -41.9% (active)
26 | Nc1nc(N)c(N=Nc2c(Br)cc(S(N)(=O)=O)cc2Br)c(N)n1 | 34.5% (inactive)
27 | CC(=O)OCC1O[C@@H]([S-])C(OC(C)=O)[C@H](OC(C)=O)[C@@H]1OC(C)=O.[Au+].c1ccc(CN2[CH-]N(Cc3ccccc3)C(c3ccccc3)=C2c2ccccc2)cc1 | -29.1% (active)
28 | O=C(NCc1cccnc1)c1ccc([N+](=O)[O-])o1 | 23% (inactive)
29 | Cn1c(=O)c2c(-c3ccccc3F)n(-c3ccc4c(c3)OCO4)cc2n(C)c1=O | 68.1% (inactive)
30 | Nc1nc2c(s1)CCc1c-2c(Br)n(Cc2ccccc2)c1Br | 20.8% (inactive)
31 | CN1CCc2c(c3ccccc3c3ccccc23)C1 | 20.5% (inactive)
32 | COc1cccc(C2C3=C(COC3=O)N(CCO)c3cc4c(cc32)CCC4)c1 (stereo unspecified) | 29.4% (inactive)
33 | O=C(Nc1ccc(F)cc1)c1ccc(C(=O)Nc2ccc(F)cc2)cc1 | 94.5% (inactive)
34 | Cc1cc(O)cc2c1[C@H]1CC[C@]3(C)[C@@H](O)CC[C@H]3[C@@H]1C=C2 | 40.3% (inactive)
35 | C[C@@H](Oc1cc(-c2cnn(C3CC4(CCCNC4)C3)c2)cnc1N)c1c(Cl)ccc(F)c1Cl (stereo partly specified) | -3.47% (active)
36 | Clc1ccc(Nc2nc(Nc3ccccc3)nc(Nc3ccc(-c4cc(-c5ccc(Cl)cc5)on4)cc3)n2)cc1 | 51.5% (inactive)
37 | Cc1nc(-c2ccccc2)cc2c(O)c(C(=O)N/N=C/Cc3ccccc3)[nH]c(=O)c12 | 46.1% (inactive)

test system: RPMI-8226 leukemia; assay: as above; conditions: 10 µM

Row | Compound | growth
38 | Cc1ccc2c(c1)c(Sc1ccc(C(=O)NO)cc1)c1n2CN(C)CC1 | 1.92% (active)
39 | O=C1NC(=S)S/C1=C\c1cccc([N+](=O)[O-])c1 | 62.8% (inactive)
40 | CCCN(CCC)c1ccc(/C=C/c2ccc3cc(OCC)ccc3n2)cc1 | 35.6% (inactive)
41 | Clc1ccc(C2=NN(c3ccccc3)[C@H](c3cn(-c4ccccc4)nc3-c3ccccc3)C2)cc1 | 112% (inactive)
42 | COc1cc(C(=O)/C=C/c2c(-c3cccs3)nc3sccn23)cc(OC)c1OC | -0.804% (active)
43 | CCOC(=O)C1=C(C)N2C(=NC3=C(CCCC/C3=C\c3cc(OC)c(OC)c(OC)c3)C2c2cc(OC)c(OC)c(OC)c2)S1 (stereo unspecified) | 32.7% (inactive)
44 | CN1CCN(c2nc(-c3ccncc3)nc3sc4c(c23)CCCCCC4)CC1 | 69% (inactive)
45 | COc1ccc(-n2ncc3c4nc(OC)c(S(=O)(=O)c5ccccc5)cc4ccc32)cc1 | 95% (inactive)
46 | COc1ccc(C2CC(c3cc(OC)c(OC)c(OC)c3)=NN2c2ccc(S(N)(=O)=O)cc2)cc1 (stereo unspecified) | 4.35% (active)
47 | Cc1nn(CC(=O)O)c2c1C(=O)CC(C)(C)C2 | 99.2% (inactive)
48 | O=C1C(Br)=C(c2ccccc2)C(=O)C(Br)=C1c1ccccc1 | 99.2% (inactive)
49 | Cc1ccc(C)c2c1sc1nc3nc4sc5ccccc5n4c(=N)c3c(=O)n12 | 89.4% (inactive)
50 | Nc1cc(Br)c(-c2nnc(CCC(=O)c3nc4ccccc4[nH]3)o2)c(Br)c1 | 79.6% (inactive)
51 | COc1ccc(Nc2nc(NCCNc3ccnc4cc(Cl)ccc34)nc(N3CCOCC3)n2)cc1 | 45.9% (inactive)
52 | Cc1nc2cc(Nc3nc(N4CCOCC4)nc(N4CCN(C)CC4)n3)ccc2n1Cc1ccccc1 | 102% (inactive)
53 | COc1ccc(-c2nc3sc(C)cn3c2/C=C/C(=O)c2cc(OC)c(OC)c(OC)c2)cc1 | 31.5% (inactive)
54 | O=[N+]([O-])c1ccc(O)c2ncccc12 | 52.4% (inactive)

Row | Compound | growth
55 | CC1(C)N=C(N)N=C(N)N1c1cccc(/C=C/C=C/c2cccc([N+](=O)[O-])c2)c1 | 8.42% (active)
56 | O=c1nc(NO)[nH]c(=O)n1Cc1ccccc1 | 104% (inactive)
57 | C[C@@H](Oc1cc(-c2cnn(C3CC4(CCNCC4)C3)c2)cnc1N)c1c(F)ccc(Cl)c1Cl | -40.1% (active)
58 | C=CC(=O)N1CC2(CC(n3nc(-c4ccc(Oc5ccccc5)cc4)c4c(N)ncnc43)C2)C1 | 41% (inactive)
59 | COc1ccc(OC)c(C2C(C#N)=C(N)Oc3cc(O)ccc32)c1 (stereo unspecified) | 84.5% (inactive)
60 | CC(C)(C)[Si](C)(C)OC1[C@@H](O[Si](C)(C)C(C)(C)C)[C@@H](CNC(=O)NC(=O)C(F)(F)F)O[C@H]1n1cnc2c(NC(=O)Nc3ccccc3)ncnc21 (stereo partly specified) | 4.89% (active)
61 | Nc1nc(N)c(N=Nc2c(Br)cc(S(N)(=O)=O)cc2Br)c(N)n1 | 106% (inactive)
62 | O=C(NCc1cccnc1)c1ccc([N+](=O)[O-])o1 | 52.8% (inactive)
63 | Cn1c(=O)c2c(-c3ccccc3F)n(-c3ccc4c(c3)OCO4)cc2n(C)c1=O | 52.9% (inactive)
64 | Nc1nc2c(s1)CCc1c-2c(Br)n(Cc2ccccc2)c1Br | 51.7% (inactive)
65 | CN1CCc2c(c3ccccc3c3ccccc23)C1 | 50.8% (inactive)
66 | COc1cccc(C2C3=C(COC3=O)N(CCO)c3cc4c(cc32)CCC4)c1 (stereo unspecified) | 28.1% (inactive)
67 | O=C(Nc1ccc(F)cc1)c1ccc(C(=O)Nc2ccc(F)cc2)cc1 | 113% (inactive)
68 | Cc1cc(O)cc2c1[C@H]1CC[C@]3(C)[C@@H](O)CC[C@H]3[C@@H]1C=C2 | 80.8% (inactive)
69 | C[C@@H](Oc1cc(-c2cnn(C3CC4(CCCNC4)C3)c2)cnc1N)c1c(Cl)ccc(F)c1Cl (stereo partly specified) | -0.0926% (active)
70 | Clc1ccc(Nc2nc(Nc3ccccc3)nc(Nc3ccc(-c4cc(-c5ccc(Cl)cc5)on4)cc3)n2)cc1 | 50.8% (inactive)
71 | Cc1nc(-c2ccccc2)cc2c(O)c(C(=O)N/N=C/Cc3ccccc3)[nH]c(=O)c12 | 103% (inactive)
